An excerpt weighted towards active compounds, which were near 11% of everything screened.
G9a inh = blocks human histone lysine methyltransferase G9a. Q96KQ7. G9a H3K9 monomethylation, AlphaScreen, 2 h. Potency, µM (highest dose often 102 µM), without a hit: top-dose activity, negative = inhibition, usual class: inhibitors. 8.8% of 350,000 active. AID 504332; note: % is set by controls: 0 for no effect and ±100 for the full control effect; nearly all actives have a fitted effect of over 75% in size
Target sequence (Q96KQ7 913-1193 limits assumed): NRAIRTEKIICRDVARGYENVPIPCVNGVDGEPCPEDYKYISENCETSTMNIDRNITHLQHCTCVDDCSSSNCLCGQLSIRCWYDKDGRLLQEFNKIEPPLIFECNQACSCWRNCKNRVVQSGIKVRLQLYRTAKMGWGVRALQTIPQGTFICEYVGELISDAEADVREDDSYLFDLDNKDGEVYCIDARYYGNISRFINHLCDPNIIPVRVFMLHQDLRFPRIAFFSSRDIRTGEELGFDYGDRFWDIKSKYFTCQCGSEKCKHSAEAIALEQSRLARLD
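G9a (20 nM) was preincubated 15 min with compound, then reacted 2 h at room temperature with 500 nM biotin-H3K9 peptide and 20 µM SAM. Monomethyl-H3K9 detected by AlphaScreen using anti-H3K9me1 antibody.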
HP1b binding inh = inhibitors of HP1-beta chromodomain binding to methylated histone tails. P83916. AlphaScreen HP1-beta / biotin-H3K9me3 peptide binding. Potency, µM (highest dose often 114 µM), without a hit: top-dose activity change, negative = inhibition, actives largely listed as inhibitors. 0.56% of 390,000 active; note: nearly all actives have a fitted effect of over 70% in size
Target sequence (P83916 whole entry, looked up): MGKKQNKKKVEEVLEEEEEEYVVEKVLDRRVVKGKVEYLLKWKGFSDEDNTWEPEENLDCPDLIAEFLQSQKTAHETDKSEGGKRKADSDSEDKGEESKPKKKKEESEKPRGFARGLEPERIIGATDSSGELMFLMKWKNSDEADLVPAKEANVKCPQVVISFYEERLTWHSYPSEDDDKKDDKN
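HP1-beta protein (50 nM final) preincubated 30 min at room temperature with biotinylated H3(1-18)K9me3 peptide (50 nM) in PBS pH 7.4, 0.01% Tween-20, then compound added for 30 min. AlphaScreen streptavidin donor/nickel chelate acceptor beads (10 ug/mL final), 30 min dark, luminescence read.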
PLK1 PBD block = blocks phosphopeptide binding to human PLK1 polo-box domain. Potency, µM, without a hit: max response, negative = inhibition, actives largely listed as inhibitors. Plk1 PBD binding of FITC phosphopeptide, fluorescence polarization. P53350. 2.8% of 360,000 active; note: series mostly up to about 57 µM; % is set by controls: 0 for no effect and ±100 for the full control effect; nearly all actives have a fitted effect of over 65% in size
JMJD2A Tudor = inhibitors of human JMJD2A Tudor domain; O75164; AlphaScreen JMJD2A-Tudor / H3K4me3 peptide binding; Potency, µM (series often up to 114 µM), for inactives: at the highest dose activity change, negative = inhibition, actives largely listed as inhibitors; 4.4% of 390,000 active; AID 504339; note: % is set by controls: 0 for no effect and ±100 for the full control effect; nearly all actives have a fitted effect of over 50% in size
VDR inhibitor = inhibitors of human vitamin D receptor | Potency, µM, for inactives: max response, negative = inhibition, actives largely listed as inhibitors | VDR-SRC2-3 peptide fluorescence polarization, 2 h | 0.93% of 400,000 active; note: % is set by controls: 0 for no effect and ±100 for the full control effect
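FP read-out; VDR + SRC2-3 coactivator peptide; 23 nl compound by pintool; 2 h RT incubation; reagents held at 4 deg C, protected from light.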
BAZ2B block = BAZ2B (human) inhibition; AlphaScreen BAZ2B-H3K14Ac peptide displacement; 4.4% of 360,000 active; Q9UIF8; AID 504333; Potency, µM (doses to about 114 µM), inactives show at the top dose activity change, negative = inhibition, hits mostly inhibitors; note: % is set by controls: 0 for no effect and ±100 for the full control effect; nearly all actives have a fitted effect of over 60% in size
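AlphaScreen displacement: compounds (up to 110uM) incubated 30 min at room temperature with a preformed 50 nM BAZ2B/50 nM biotinylated H3K14Ac peptide complex in PBS pH 7.4 with Tween-20. Donor and acceptor beads at 10 ug/mL final added, 20 min light-protected before reading.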
* = called active by the depositor; [ ] = remark or other dose. Calls come from the whole dose curve; as a rule, active = well fitted curve in the direction sought with a large enough effect; inconclusive = small, poorly fitted or top-dose-only effect, or another doubt; inactive = no such curve, though single readings can be large; an effect the other way counts as inactive or inconclusive. Potency is the fitted concentration of half-maximal effect.

`O=C(O)COc1ccccc1/C=N/NC(=O)CNC(=O)c1ccc(F)cc1` gave HP1b binding inh -8%, PLK1 PBD block 8.4µM*, JMJD2A Tudor -7%[11.4 µM], VDR inhibitor inconclusive and BAZ2B block inconclusive.
For O=C(O)CCC(=O)c1ccc(C2CCCCCC2)cc1 the results were PLK1 PBD block -1%.
For Cc1nc(S(=O)(=O)Nc2ccccc2C(=O)NCC2CC2)cn1C the results were G9a inh -5%, HP1b binding inh 32%, PLK1 PBD block -1%, JMJD2A Tudor 0%, VDR inhibitor 2% and BAZ2B block -13%.
For COc1ccccc1-c1nc(CNC(=O)Nc2ccccc2)c(C)o1 the results were G9a inh -1%[59 µM], HP1b binding inh 9%, JMJD2A Tudor -5%, VDR inhibitor 13% and BAZ2B block -23%.
For CCN(CC)C(=O)COC(=O)c1cc(-c2ccco2)nc2ccccc12 the results were G9a inh 4µM*, HP1b binding inh inconclusive, PLK1 PBD block inconclusive, JMJD2A Tudor 56µM*, VDR inhibitor 12% and BAZ2B block 22µM*.
`O=C(/C=C/c1ccccc1)C1C(=O)c2ccccc2C1=O` gave G9a inh -5%[59 µM], HP1b binding inh 15%, PLK1 PBD block -24%, JMJD2A Tudor -13%, VDR inhibitor -2% and BAZ2B block 10%.
For CCNC(=S)NNC(=O)c1cc(-c2cccnc2)nc2ccccc12 the results were G9a inh 45µM*, HP1b binding inh 23%, PLK1 PBD block -21%, JMJD2A Tudor -20%, VDR inhibitor -5% and BAZ2B block 5%.
Screening CCn1c(=O)c(C(=O)NCc2ccccc2)c(O)c2ccccc21 returned HP1b binding inh 160%, PLK1 PBD block -11%, JMJD2A Tudor 88%, VDR inhibitor 5% and BAZ2B block 51%.
`Cc1cccc(NS(=O)(=O)c2c(C)nc3sccn3c2=O)c1C` gave G9a inh -32%[59 µM], HP1b binding inh 36%, JMJD2A Tudor -8%, VDR inhibitor 1% and BAZ2B block -14%.
`COc1cc(OC)c(NC(=O)CN(C)S(=O)(=O)c2ccc3[nH]c(=O)oc3c2)cc1Cl` gave G9a inh 24%, HP1b binding inh 31%, PLK1 PBD block -2%, JMJD2A Tudor -2%, VDR inhibitor 7% and BAZ2B block -21%.
Screening Cc1ccc(/C=N/n2nnnc2N)o1 returned G9a inh -5%, HP1b binding inh 3%, PLK1 PBD block 0%, JMJD2A Tudor -8%, VDR inhibitor 6% and BAZ2B block 5%.
Screening CN(C)Cc1cc(C(C)(C)c2cc(CN(C)C)c(O)c(CN(C)C)c2)cc(CN(C)C)c1O returned G9a inh inconclusive, HP1b binding inh inconclusive, PLK1 PBD block -8%, JMJD2A Tudor -48%, VDR inhibitor 3% and BAZ2B block -7%.
O=C(N/N=C/c1ccccc1O)NC12CC3CC(CC(C3)C1)C2 was read as G9a inh 57%, HP1b binding inh 5%[57 µM], PLK1 PBD block -2%, JMJD2A Tudor -15%, VDR inhibitor -4% and BAZ2B block -4%.
`Nc1nc2ccc(Br)cc2o1` gave HP1b binding inh 5%, PLK1 PBD block 15%, JMJD2A Tudor -24% and VDR inhibitor 7%.
Screening COc1cc(CNCc2cccc(OC)c2OC)cc(OC)c1 returned G9a inh 34%[0.501 µM], HP1b binding inh inconclusive, PLK1 PBD block -1%, JMJD2A Tudor 25µM*, VDR inhibitor -19% and BAZ2B block 50%.
`CC(=O)N1CCN(C2=NC(=O)/C(=C\c3cccs3)S2)CC1` gave G9a inh 0%, HP1b binding inh 21%, PLK1 PBD block -25%, JMJD2A Tudor -3%, VDR inhibitor -5% and BAZ2B block -19%.
Screening COc1ccc(C2CC(c3ccccc3)Oc3cc(OC)ccc32)cc1 (stereo not given) returned HP1b binding inh inconclusive, JMJD2A Tudor 40µM* and VDR inhibitor -1%.
`Nc1ccc(N=Nc2ccccc2O)c(N)c1` gave HP1b binding inh inconclusive, PLK1 PBD block -4%, JMJD2A Tudor 35µM* and VDR inhibitor 4%.
`Cn1c(SCC(=O)Nc2ccc3nc(SCC(=O)N4CCCC4)sc3c2)nnc1-c1ccc(N)cc1` gave G9a inh 10µM*, HP1b binding inh 24%, PLK1 PBD block inconclusive, JMJD2A Tudor -23%, VDR inhibitor -9% and BAZ2B block inconclusive.
For COc1ccc(Cl)cc1-c1cc(C(=O)NC2CCCCC2)[nH]n1 the results were PLK1 PBD block -9%.
For CCCCCOc1ccc(C(=O)CCN2CCOCC2)cc1 the results were G9a inh 45µM*, HP1b binding inh 45%, PLK1 PBD block 30µM*, JMJD2A Tudor -1%, VDR inhibitor inconclusive and BAZ2B block 2%.
`CCNc1nc(C(=O)O)nc(N2CCOCC2)n1` gave G9a inh 4µM*, HP1b binding inh 4%, PLK1 PBD block 1%, JMJD2A Tudor 0.79µM*, VDR inhibitor -15% and BAZ2B block 8.9µM*.
For COc1cccc(-c2nc(SCC(=O)Nc3nc(-c4ccccc4)c(C)s3)[nH]c(=O)c2C#N)c1 the results were G9a inh inconclusive, HP1b binding inh 8%, PLK1 PBD block 21µM*, JMJD2A Tudor -31%, VDR inhibitor -13% and BAZ2B block inconclusive.
Screening Cc1cccc(N=Cc2c(O)cc(C)oc2=O)c1 returned G9a inh inconclusive, HP1b binding inh 5%, PLK1 PBD block -7%, JMJD2A Tudor -7%, VDR inhibitor -9% and BAZ2B block 12%.
For N#CCC(=O)c1sccc1-n1cccc1 the results were G9a inh 13µM*, HP1b binding inh -3%, PLK1 PBD block inconclusive, JMJD2A Tudor -19%[57.1 µM], VDR inhibitor -6% and BAZ2B block 79µM*.
